Consider three compounds from ChEMBL document CHEMBL1961873, “Compounds: GSK PKIS; Assays: Nanosyn kinase panel” (2012).

Test [1] concerns the target Ribosomal protein S6 kinase alpha-6 (Homo sapiens) (UniProt Q9UK32). The settings on record: at 1 µM.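 Also: each value is a mean inhibition of RSK4 from a GSK PKIS panel screen.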
In test [2] the target is T1, Serine/threonine-protein kinase Sgk1 (Homo sapiens) (UniProt O00141).
T1 sequence (whole entry): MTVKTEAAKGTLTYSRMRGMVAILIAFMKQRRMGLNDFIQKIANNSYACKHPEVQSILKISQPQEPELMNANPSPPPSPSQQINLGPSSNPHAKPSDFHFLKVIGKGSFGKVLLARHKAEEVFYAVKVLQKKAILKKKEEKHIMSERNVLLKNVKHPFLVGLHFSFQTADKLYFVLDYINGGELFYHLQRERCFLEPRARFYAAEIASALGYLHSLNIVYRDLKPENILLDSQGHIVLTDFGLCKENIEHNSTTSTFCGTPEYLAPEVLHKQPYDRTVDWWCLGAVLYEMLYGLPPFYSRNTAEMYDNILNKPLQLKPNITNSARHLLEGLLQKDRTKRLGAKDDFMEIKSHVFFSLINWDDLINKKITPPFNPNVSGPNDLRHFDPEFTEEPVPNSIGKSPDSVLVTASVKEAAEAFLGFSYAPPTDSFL
To be noted: at 0.1 µM.

Test [3] deals with T1, Serine/threonine-protein kinase Sgk1 (Homo sapiens). The settings on record: at 1 µM.
For test [4], the target named is T2, Serine/threonine-protein kinase Sgk2 (Homo sapiens) (UniProt Q9HBY8).
T2 sequence (whole entry): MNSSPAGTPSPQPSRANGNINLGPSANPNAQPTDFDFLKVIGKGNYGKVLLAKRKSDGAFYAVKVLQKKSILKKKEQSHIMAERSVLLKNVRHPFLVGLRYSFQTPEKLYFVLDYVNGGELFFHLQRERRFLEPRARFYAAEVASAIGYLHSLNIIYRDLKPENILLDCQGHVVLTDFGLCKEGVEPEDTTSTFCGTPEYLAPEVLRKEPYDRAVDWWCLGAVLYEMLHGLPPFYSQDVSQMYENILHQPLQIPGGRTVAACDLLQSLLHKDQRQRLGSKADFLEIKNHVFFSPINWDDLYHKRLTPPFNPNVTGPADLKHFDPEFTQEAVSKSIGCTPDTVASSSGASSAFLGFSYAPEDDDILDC
To be noted: at 0.1 µM.

In test [5] the target is T2, Serine/threonine-protein kinase Sgk2 (Homo sapiens). To be noted: at 1 µM.
The target in test [6] is T3, Serine/threonine-protein kinase Sgk3 (Homo sapiens) (UniProt Q96BR1).
T3 sequence (whole entry): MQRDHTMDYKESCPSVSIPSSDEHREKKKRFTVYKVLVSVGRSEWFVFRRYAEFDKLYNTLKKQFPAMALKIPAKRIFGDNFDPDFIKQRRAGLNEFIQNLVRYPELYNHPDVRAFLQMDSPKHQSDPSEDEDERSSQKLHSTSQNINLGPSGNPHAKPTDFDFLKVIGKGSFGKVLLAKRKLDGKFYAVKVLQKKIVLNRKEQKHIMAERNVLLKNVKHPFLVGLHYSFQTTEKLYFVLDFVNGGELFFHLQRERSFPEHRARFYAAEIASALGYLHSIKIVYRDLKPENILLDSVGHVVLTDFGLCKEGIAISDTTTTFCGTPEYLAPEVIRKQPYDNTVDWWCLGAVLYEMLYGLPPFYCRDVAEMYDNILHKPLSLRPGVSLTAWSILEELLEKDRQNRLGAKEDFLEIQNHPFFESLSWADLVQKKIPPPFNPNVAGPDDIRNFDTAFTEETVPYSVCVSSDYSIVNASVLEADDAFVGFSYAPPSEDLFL
The settings on record: at 0.1 µM.

The target in test [7] is T3, Serine/threonine-protein kinase Sgk3 (Homo sapiens). The settings on record: at 1 µM.
Test [8] concerns the target 5'-AMP-activated protein kinase catalytic subunit alpha-1 (Homo sapiens) (UniProt Q13131). To be noted: at 0.1 µM.
The target is the same in test [9]. The settings on record: at 1 µM.
Test [10] concerns the target 5'-AMP-activated protein kinase catalytic subunit alpha-2 (Homo sapiens) (UniProt P54646). The settings on record: at 0.1 µM.
The target is the same in test [11]. The settings on record: at 1 µM.
Test [12] deals with T4, NUAK family SNF1-like kinase 1 (Homo sapiens) (UniProt O60285).
T4 sequence (whole entry): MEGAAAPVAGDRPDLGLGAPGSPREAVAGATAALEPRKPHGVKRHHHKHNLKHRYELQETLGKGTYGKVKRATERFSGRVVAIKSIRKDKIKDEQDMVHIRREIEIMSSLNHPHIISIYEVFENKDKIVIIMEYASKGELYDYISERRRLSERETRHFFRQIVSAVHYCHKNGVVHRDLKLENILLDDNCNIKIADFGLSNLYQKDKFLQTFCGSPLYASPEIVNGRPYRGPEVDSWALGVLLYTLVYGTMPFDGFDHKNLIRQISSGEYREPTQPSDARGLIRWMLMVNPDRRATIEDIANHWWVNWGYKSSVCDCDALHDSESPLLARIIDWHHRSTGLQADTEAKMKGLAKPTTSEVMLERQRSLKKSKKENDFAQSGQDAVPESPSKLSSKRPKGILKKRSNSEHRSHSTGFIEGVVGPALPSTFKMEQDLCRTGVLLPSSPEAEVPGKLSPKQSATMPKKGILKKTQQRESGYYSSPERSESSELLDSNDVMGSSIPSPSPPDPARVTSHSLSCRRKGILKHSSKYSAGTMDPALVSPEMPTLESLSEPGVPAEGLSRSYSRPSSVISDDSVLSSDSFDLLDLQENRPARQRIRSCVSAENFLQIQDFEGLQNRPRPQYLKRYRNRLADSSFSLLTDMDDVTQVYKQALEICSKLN
The settings on record: at 0.1 µM.

The target of test [13] is T4, NUAK family SNF1-like kinase 1 (Homo sapiens). The settings on record: at 1 µM.
Test [14] concerns the target T5, Serine/threonine-protein kinase BRSK1 (Homo sapiens) (UniProt Q8TDC3).
T5 sequence (whole entry): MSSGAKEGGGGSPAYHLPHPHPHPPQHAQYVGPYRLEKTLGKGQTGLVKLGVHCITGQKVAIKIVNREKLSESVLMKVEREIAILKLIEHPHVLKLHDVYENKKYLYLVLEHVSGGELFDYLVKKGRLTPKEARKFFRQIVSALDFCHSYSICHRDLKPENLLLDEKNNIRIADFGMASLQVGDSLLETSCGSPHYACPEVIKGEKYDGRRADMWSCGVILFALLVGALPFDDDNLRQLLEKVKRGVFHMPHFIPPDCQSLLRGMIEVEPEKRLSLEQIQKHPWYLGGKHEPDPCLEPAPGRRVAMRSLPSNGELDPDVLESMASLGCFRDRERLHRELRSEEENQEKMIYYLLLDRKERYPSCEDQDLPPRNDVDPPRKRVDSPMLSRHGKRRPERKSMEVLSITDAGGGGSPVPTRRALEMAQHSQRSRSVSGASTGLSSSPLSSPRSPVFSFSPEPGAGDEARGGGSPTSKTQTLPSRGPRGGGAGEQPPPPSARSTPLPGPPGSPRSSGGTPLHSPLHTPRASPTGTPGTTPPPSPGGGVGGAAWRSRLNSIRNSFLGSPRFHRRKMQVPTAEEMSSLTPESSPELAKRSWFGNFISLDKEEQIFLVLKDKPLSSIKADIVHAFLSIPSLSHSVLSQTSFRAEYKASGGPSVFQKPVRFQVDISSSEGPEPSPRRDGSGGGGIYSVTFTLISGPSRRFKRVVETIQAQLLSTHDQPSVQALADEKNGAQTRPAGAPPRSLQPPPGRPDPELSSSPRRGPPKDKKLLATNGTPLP
The settings on record: at 0.1 µM.

The target of test [15] is T5, Serine/threonine-protein kinase BRSK1 (Homo sapiens). To be noted: at 1 µM.
Test [16] deals with T6, Serine/threonine-protein kinase BRSK2 (Homo sapiens) (UniProt Q8IWQ3).
T6 sequence (whole entry): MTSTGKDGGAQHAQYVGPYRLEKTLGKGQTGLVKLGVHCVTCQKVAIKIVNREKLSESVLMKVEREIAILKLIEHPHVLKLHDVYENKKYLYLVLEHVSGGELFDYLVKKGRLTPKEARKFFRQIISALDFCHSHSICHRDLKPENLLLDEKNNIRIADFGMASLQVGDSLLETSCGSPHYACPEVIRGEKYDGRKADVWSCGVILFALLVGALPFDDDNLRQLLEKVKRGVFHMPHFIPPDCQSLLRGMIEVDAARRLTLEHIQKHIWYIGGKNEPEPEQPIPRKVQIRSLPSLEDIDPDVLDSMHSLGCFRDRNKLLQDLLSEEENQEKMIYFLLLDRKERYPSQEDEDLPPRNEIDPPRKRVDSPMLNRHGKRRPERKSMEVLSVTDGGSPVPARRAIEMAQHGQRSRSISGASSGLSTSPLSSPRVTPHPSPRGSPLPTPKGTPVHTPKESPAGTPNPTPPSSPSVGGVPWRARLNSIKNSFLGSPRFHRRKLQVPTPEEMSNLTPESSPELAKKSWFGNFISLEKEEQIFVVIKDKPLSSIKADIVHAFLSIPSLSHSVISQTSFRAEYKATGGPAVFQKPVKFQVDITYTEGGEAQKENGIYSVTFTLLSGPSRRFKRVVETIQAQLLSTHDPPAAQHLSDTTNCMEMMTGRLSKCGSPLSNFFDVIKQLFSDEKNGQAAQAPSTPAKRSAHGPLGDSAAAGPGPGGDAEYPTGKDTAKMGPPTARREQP
The settings on record: at 0.1 µM.

The target of test [17] is T6, Serine/threonine-protein kinase BRSK2 (Homo sapiens). To be noted: at 1 µM.
Test [18] concerns the target Calcium/calmodulin-dependent protein kinase type 1D (Homo sapiens) (UniProt Q8IU85). To be noted: at 0.1 µM.
For test [19] the target is unchanged. The settings on record: at 1 µM.
For test [20], the target named is Calcium/calmodulin-dependent protein kinase type II subunit alpha (Homo sapiens) (UniProt Q9UQM7). The settings on record: at 0.1 µM.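 Also: reported values are averages (mean inhibition of CAMK2A).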
Chain of Calcium/calmodulin-dependent protein kinase type II subunit alpha (Homo sapiens) (Q9UQM7 whole entry): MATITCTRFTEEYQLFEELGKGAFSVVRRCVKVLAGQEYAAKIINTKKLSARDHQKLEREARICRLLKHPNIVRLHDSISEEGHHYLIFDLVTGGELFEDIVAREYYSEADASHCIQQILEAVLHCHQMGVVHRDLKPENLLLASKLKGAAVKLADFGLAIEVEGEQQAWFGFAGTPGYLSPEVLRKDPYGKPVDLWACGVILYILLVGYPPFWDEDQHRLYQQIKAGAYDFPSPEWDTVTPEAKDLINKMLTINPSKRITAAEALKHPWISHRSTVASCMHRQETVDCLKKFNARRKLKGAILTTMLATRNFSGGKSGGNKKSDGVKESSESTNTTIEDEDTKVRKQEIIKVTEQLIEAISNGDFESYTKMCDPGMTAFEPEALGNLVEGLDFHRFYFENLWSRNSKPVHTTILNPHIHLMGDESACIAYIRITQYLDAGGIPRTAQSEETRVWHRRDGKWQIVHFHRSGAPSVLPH

Chain of Ribosomal protein S6 kinase alpha-6 (Homo sapiens) (Q9UK32 whole entry): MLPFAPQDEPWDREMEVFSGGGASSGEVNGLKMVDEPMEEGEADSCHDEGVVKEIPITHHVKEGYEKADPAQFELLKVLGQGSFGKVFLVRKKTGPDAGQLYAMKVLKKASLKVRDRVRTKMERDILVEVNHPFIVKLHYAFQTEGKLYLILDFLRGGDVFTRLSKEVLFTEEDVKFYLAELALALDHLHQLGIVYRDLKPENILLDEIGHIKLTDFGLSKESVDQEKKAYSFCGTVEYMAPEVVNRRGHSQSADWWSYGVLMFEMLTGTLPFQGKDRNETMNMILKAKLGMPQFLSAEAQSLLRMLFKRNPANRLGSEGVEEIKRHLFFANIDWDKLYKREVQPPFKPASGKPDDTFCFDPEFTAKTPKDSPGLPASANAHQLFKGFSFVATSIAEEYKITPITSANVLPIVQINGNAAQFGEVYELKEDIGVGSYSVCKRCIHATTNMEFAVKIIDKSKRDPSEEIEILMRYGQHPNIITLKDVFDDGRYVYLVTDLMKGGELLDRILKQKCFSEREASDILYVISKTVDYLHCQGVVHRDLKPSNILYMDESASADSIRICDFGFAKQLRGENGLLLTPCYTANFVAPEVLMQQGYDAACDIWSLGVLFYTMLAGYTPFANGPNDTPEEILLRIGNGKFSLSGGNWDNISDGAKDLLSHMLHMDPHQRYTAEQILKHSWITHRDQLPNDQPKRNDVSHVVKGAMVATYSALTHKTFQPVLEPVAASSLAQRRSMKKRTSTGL
Chain of 5'-AMP-activated protein kinase catalytic subunit alpha-1 (Homo sapiens) (Q13131 whole entry, looked up): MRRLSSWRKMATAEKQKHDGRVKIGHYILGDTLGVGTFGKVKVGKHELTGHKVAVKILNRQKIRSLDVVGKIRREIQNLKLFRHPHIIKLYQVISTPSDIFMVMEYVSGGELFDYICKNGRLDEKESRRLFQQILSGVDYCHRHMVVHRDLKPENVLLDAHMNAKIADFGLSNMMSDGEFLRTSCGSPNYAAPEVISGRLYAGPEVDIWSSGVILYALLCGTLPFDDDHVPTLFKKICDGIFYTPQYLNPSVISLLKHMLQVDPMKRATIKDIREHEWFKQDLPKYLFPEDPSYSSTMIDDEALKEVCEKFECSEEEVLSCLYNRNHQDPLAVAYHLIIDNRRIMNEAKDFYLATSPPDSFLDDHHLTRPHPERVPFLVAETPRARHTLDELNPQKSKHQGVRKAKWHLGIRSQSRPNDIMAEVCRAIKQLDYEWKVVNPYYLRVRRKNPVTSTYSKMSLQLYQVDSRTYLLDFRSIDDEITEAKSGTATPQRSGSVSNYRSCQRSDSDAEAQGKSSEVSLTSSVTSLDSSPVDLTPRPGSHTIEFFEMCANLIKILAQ
Chain of 5'-AMP-activated protein kinase catalytic subunit alpha-2 (Homo sapiens) (P54646 whole entry, looked up): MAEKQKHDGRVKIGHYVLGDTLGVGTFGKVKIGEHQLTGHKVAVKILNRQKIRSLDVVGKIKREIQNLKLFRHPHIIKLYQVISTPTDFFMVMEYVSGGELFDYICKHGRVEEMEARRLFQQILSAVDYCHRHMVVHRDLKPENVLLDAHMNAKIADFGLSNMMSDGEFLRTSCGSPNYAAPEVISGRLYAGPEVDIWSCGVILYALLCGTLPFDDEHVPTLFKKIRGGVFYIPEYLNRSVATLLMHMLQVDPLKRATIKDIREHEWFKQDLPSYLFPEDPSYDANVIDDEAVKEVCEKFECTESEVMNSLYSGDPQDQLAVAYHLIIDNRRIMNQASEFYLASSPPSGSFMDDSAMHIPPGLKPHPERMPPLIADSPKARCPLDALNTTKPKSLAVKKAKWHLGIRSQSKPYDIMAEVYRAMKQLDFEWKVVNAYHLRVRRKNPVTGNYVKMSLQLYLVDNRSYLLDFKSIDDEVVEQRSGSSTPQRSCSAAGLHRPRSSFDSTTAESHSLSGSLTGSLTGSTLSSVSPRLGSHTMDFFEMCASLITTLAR
Chain of Calcium/calmodulin-dependent protein kinase type 1D (Homo sapiens) (Q8IU85 whole entry, looked up): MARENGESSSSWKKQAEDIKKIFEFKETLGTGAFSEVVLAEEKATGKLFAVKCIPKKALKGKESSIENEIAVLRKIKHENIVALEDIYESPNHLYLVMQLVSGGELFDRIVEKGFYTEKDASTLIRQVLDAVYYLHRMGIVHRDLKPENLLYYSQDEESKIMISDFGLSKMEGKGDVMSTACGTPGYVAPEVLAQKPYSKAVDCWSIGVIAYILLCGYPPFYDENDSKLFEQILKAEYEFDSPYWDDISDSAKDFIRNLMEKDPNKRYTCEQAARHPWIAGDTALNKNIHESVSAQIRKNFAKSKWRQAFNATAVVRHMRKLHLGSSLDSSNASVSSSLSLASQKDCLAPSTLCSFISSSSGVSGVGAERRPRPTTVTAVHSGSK

For the compound `O=C1Nc2ccc(C(=O)c3ccco3)cc2C1=Cc1cc(Cl)c(O)c(Cl)c1`, the inhibition (commonly the relative decrease from the control value, in per cent) worked out at 12% in test [1]; 1.08% in test [2]; 5.11% in [3]; 1.59% in test [4]; 3.35% in test [5]; 1.55% in test [6]. In addition, the inhibition in test [7] was determined as 2.25%; in test [8] it was 4.48%; in test [9] it was 21.4%; in [10], 3.01%; in test [11], 10.8%; in test [12], 2.94%. In addition, the inhibition is 10.8% in [13]; 1.94% in test [14]; 8.43% in test [15]; 3.02% in [16]; 13.1% in test [17]; -0.26% in test [18]. Further, the inhibition in test [19] was found to be 0.48%; in test [20] it was 3.4%.

Regarding `COc1cc2ncn(-c3cc(OCc4ccccc4Cl)c(C(N)=O)s3)c2cc1OC`, the inhibition was 17.2% in test [1]; 0.97% in test [2]; 1.67% in test [3]; 0.56% in test [4]; 0.22% in test [5]; 2.12% in test [6]. The inhibition in [7] was 0.41%; in test [8], 1.36%; in [9] it was 10.7%; in test [10], 4.07%; in [11] it was 3.59%; in [12] it was 14.3%. For the same compound, the inhibition in [13] was 58.6%; in [14], 7.81%; in test [15] it was 40.6%; in test [16] it was 12.4%; in test [17] it was 48.6%; in [18], 0.78%. Also, the results for the inhibition in test [19] and in test [20] were 3.64% and -2.74%, respectively.

With `CCn1c(-c2nonc2N)nc2ccncc21`, the inhibition in test [1] was 1.11%; in [2], 0.13%; in test [3], 1.04%; in [4] it was 2.07%; in test [5], -2.06%; in test [6], 0.78%. Moreover, the inhibition in [7] is 0.08%; in test [8] it was 2.35%; in [9], 0.79%; in test [10], -1.16%; in test [11], 4.28%; in test [12] it was 1.84%. The inhibition in test [13] was 4.31%; in test [14] it was 1.52%; in test [15], 2.23%; in test [16], 1.34%; in test [17], 0.91%; in test [18], 1.15%. Moreover, the results for the inhibition in test [19] and in test [20] were 1.59% and 3.93%, respectively.
